Screening data: PubChem, Broad Institute
Compounds with a hit are over-represented: about 1.8% of the library has one in this group of screens.
EWS-Fli block = inhibitors of EWS/Fli oncoprotein transcriptional activity. inhibition, % at 12.6 µM. A673 NR0B1-luciferase reporter, viability-normalised. 350,000 compounds, 0.67% hits;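 active = mean inhibition of at least 50% after viability correction, with every replicate also passing that limit; inconclusive = mean reaches 50% but only one of two replicates passes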;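 also: firefly luciferase signal divided by Alamar Blue viability fluorescence both relative to DMSO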
GSIS activator = primary screen for activators of insulin secretion dependent on glucose, INS-1E cells, GLuc reporter luminescence | AID 743287 | activation, % at 16.6 µM | 370,000 compounds, 0.61% hits | INS-1E GLuc reporter insulin secretion, 2-3 h;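 active = lowest replicate activation of at least 40%, so every replicate reaches that level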;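 also: 0% = median of neutral control wells and 100% = median of IBMX positive control wells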
RAD52 anneal inh = blocks human RAD52 DNA annealing; recombinant RAD52 DNA annealing, FRET fluorescence; 360,000 compounds, 0.46% hits; inhibition, % at 18.7 µM; P43351;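 active = every replicate showing at least 50% inhibition; inconclusive = mean inhibition at least 50% but not in every replicate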
Target sequence (P43351 whole entry, looked up): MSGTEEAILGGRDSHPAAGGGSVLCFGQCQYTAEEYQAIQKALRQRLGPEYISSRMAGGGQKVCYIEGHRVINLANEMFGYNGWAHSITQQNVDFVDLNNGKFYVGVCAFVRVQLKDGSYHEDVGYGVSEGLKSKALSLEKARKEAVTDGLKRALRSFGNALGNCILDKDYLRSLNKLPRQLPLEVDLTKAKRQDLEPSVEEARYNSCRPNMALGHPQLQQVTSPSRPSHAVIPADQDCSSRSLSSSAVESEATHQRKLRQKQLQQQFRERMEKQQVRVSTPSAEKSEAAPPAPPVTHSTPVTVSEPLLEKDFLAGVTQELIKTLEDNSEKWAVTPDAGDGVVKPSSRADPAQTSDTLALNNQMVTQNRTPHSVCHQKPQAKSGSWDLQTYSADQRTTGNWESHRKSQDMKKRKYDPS
RAD54 inh = blocks human RAD54 Holliday junction branch migration; FAM/BHQ fluorescence; inhibition, % at 10.4 µM; 360,000 compounds, 0.14% hits;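 active = mean normalized replicate activity at least 40 and at least half of replicates scoring 40 or more; inconclusive = only one of the two criteria met; inactive = mean below 40 and under half of replicates reaching 40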;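 also: 0% = median of neutral control wells and 100% = median of positive control wells; inhibitors cause a drop in the FAM fluorescence signal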
LGR2 inh = blocks bursicon-induced cAMP signaling via Drosophila LGR2; HEK293 LGR2, CRE-luciferase, bursicon-stimulated, 4 h; 380,000 compounds, 0.35% hits; AID 720647; inhibition, % at 9.99 µM;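 active = drop in luminescence signal, shown as inhibition above about 50% in the replicate tests, limit read from the data, passing the limit was not always enough; inconclusive = probably only some replicates passing the limit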;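 also: agonist challenge used bursicon conditioned medium at about half maximal strength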
F508del corr = CFTR F508del correction in bronchial cells | CFBE cells, YFP halide quenching; stimulated with forskolin plus potentiator P3; % fluorescence drop versus neutral controls | activity (quench increase), % at 7.58 µM | 350,000 compounds, 0.36% hits;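 active = mean added fluorescence quench of at least 8% versus neutral control, with both replicates also reaching 8%; inconclusive = only one of the mean or replicate conditions met; inactive = mean below 8% and not both replicates reaching 8%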;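 also: cells transiently co-express mutant CFTR-F508del with the halide-sensitive YFP; corrector assay measuring rescue of mutant channel to the surface after 24 h compound exposure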
Active calls of the source: *; ? = inconclusive; / = not tested or not shown.

SMILES | EWS-Fli block | GSIS activator | RAD52 anneal inh | RAD54 inh | LGR2 inh | F508del corr
COc1cc(OC)nc(-n2ncc(Br)c(Br)c2=O)n1 | 48 | 130 | 4 | / | 103* | /
c1ccc(-c2csc(Nc3ccccn3)n2)cc1 | -71 | 1 | -22 | 3 | -43 | 3
COc1cc2c(cc1OC)-c1c(OC)c(OC)cc3ccnc(c13)C2=O | 10 | 1 | -114 | 88* | -28 | 1
Cc1ccccc1S(=O)(=O)/N=C(/c1ccccc1)N(C)C | / | 16 | -9 | 5 | 8 | 0
COc1ccc(C)cc1NC(=O)C(OC(=O)c1cnccn1)c1ccccc1 (stereo not drawn) | 3 | 10 | 1 | 16 | 12 | 0
Cc1cccc(S(=O)(=O)N2CCCCN3[C@@H](CO)[C@@H](c4ccc(C#CC(C)C)cc4)[C@@H]3C2)c1 | 16 | 57* | 6 | -5 | 13 | 2
CN[C@H]1CCc2cc(OC)c(OC)c(OC)c2-c2ccc(N(C)CC(OC)OC)c(=O)cc21 | 43 | -4 | -13 | -7 | 2 | 11*
C[C@@H]1CN([C@H](C)CO)S(=O)(=O)c2ccc(C#Cc3ccccc3F)cc2O[C@H]1CN(C)C(=O)Cc1cccnc1 | 11 | -7 | 12 | -17 | 16 | 10*
CCCCCN1C=CC(=C2C(=O)c3ccccc3C2=O)C=C1 | 91* | 29 | -127 | / | 104* | -4
COC(=O)C1=C(C)N(Cc2ccc(Cl)cc2)C(=S)NC1c1cccc(OC)c1 (stereo not drawn) | 6 | -33 | -14 | / | 16 | 0
COc1ccccc1N/C=C/c1onc(C)c1[N+](=O)[O-] | / | -21 | / | / | 73* | /
CC1CN(C(=O)CS(=O)(=O)Cc2ccc(Cl)cc2)CC(C)O1 (stereo not drawn) | 1 | -1 | -6 | 4 | -1 | 1
CC(C)Nc1nc(NCc2ccccc2)c2sccc2n1 | 22 | / | -3 | -1 | / | -10
O=C1c2cccc3cccc(c23)N1Cc1cccc(F)c1 | 2 | 6 | -15 | 4 | 2 | -3
CC(C)NC(=O)C1(C)CCN1C(=O)c1c(F)cccc1F (stereo not drawn) | -6 | -1 | -18 | -2 | 6 | -1
C[C@H]1CCCCO[C@H](CN(C)C(=O)Nc2ccc3c(c2)OCO3)[C@@H](C)CN([C@@H](C)CO)C(=O)c2cc(NC(=O)C3CCCCC3)ccc2O1 | -6 | -16 | -49 | -2 | 4 | 5
O=C(C[C@H]1CC[C@@H](NC(=O)c2cccc(F)c2)[C@@H](CO)O1)NCc1ccc(Oc2ccccc2)cc1 | 23 | -15 | 6 | -2 | -18 | 1
Cc1ccc(C)c2c1CCC(=Cc1ccccc1[N+](=O)[O-])C2=O | 4 | 16 | -9 | 5 | -3 | 2
C=CCn1c(C)cc(C2=NNC(=NC(C)(C)C)SC2)c1C | 60* | 4 | -10 | / | 0 | /
COCCCNC(=O)c1cc2c(-c3cccc(OC)c3)nn(C)c2s1 | 2 | / | 17 | 12 | 14 | 3
CC(=O)N1[C@@H]2Cn3c(cccc3=O)[C@H]1[C@@H](C(=O)NCC1CCCCC1)[C@@H]2CO | -4 | 0 | 59* | 8 | 1 | -2
COc1ccc(/C=N/Nc2cc(C)nc3ccc(OC)cc23)c(OC)c1 | 66* | 28 | 88* | 95* | 103* | -14
O=C(NC(=S)Nc1ccc(CN2CCOCC2)cc1)c1ccc(-c2cccc(Cl)c2)o1 | 28 | -1 | -6 | / | 67* | 3
O=C(O)c1cccc(Nc2nc(N3CCOCC3)nc(N3CCOCC3)n2)c1 | / | 10 | / | 10 | 8 | /
COc1ccc(NC(=O)Nc2cccc3c2O[C@@H](CN(C)Cc2ccc(C(F)(F)F)cc2)[C@@H](C)CN([C@@H](C)CO)C3=O)cc1 | 2 | -16 | 87* | -4 | -1 | 1
SMILES | EWS-Fli block | GSIS activator | RAD52 anneal inh | RAD54 inh | LGR2 inh | F508del corr
COc1ccc2cc(CN(CC3CCCO3)C(=S)Nc3ccccc3)c(=O)[nH]c2c1 (stereo not drawn) | 43 | -23 | -6 | / | / | 10*
CS(=O)(=O)c1ccc(C(=O)Nc2ccc(-c3nc4ccccc4[nH]3)cc2)cc1 | / | 13 | -9 | 1 | -10 | 2
COc1ccccc1N1CCN(C(=O)c2noc(C)c2[N+](=O)[O-])CC1 | 7 | 57* | -8 | 3 | 3 | -2
COCC(C)n1c(C)cc(C(=O)COC(=O)c2cnc(Cl)c(Cl)c2)c1C (stereo not drawn) | 6 | -31 | -34 | 8 | 2 | 2
Cc1cc(C(=O)Nc2ccc3c(c2)OCCO3)ccc1[N+](=O)[O-] | 39 | 4 | 1 | -7 | 59* | 2
COc1ccc(-n2sc3ccccc3c2=O)cc1 | -16 | 87* | -11 | 3 | 30 | -6
O=C(C[C@@H]1CC[C@@H]2[C@H](COC[C@@H](O)CN2Cc2ccc3c(c2)OCO3)O1)Nc1ccc(-c2ccccc2)cc1 | 11 | 0 | / | -6 | 4 | 3
O=C(c1cccnc1)N1C[C@H]2[C@@H](c3ccccc31)[C@@H](CO)N2C(=O)CN1CCOCC1 | -3 | -4 | -12 | 2 | -2 | 1
COc1ccc(N(C(C)=O)c2nc(C)cc(C)c2C#N)c(OC)c1 | -1 | 11 | -6 | / | -4 | 1
COc1ccccc1NC(=O)N1CC(=O)N2[C@H](C1)[C@@H](c1ccc(C#Cc3ccc(F)cc3)cc1)[C@@H]2CO | / | 4 | -7 | / | 9 | 1
CN1CCCCN2[C@H](CO)[C@@H](c3ccc(C#Cc4ccccc4F)cc3)[C@@H]2C1 | 13 | 1 | 69* | 9 | -5 | -8
O=C(Nc1ccccc1F)N1C[C@H]2[C@@H](c3ccccc31)[C@@H](CO)N2C(=O)c1ccccn1 | -15 | 3 | 12 | -1 | -11 | 9.7*
CCOC(=O)COc1nc2ccc(Br)cc2c(-c2ccccc2)c1C(C)=O | 8 | 8 | 4 | -10 | 2 | -1
COc1cccc(-c2cc(NC=O)c3ncc(-c4cc(OC)c(OC)c(OC)c4)n3c2)c1 | 53* | 3 | -20 | -8 | -17 | 1
CS(=O)(=O)N1C[C@H](O)COC[C@@H]2O[C@@H](CC(=O)NCc3ccc(-c4ccccc4)cc3)CC[C@H]21 | -16 | 3 | 78* | 7 | 1 | 1
Cc1ccc(S(=O)(=O)N2CCN(C(=O)CCC(=O)NCCc3ccc(F)cc3)CC2)cc1 | 2 | -6 | -13 | / | -21 | 1
O=C(CCNS(=O)(=O)c1cccc(C(F)(F)F)c1)NC1CC1 | -2 | 6 | -3 | -4 | 3 | 16*
CC(C)NC(=O)N(C)C[C@H]1Oc2ccc(NC(=O)C3CCCCC3)cc2C(=O)N([C@@H](C)CO)C[C@@H]1C | -4 | 13 | 0 | -11 | -8 | -2
CCc1nnc(NC(=O)CSc2nc3cc4c(cc3cc2CC)OCCO4)s1 | / | 49* | / | -6 | 9 | /
CCc1nc(NCc2ccco2)c2oc3ccccc3c2n1 | / | / | / | -1 | / | /
